Measurements as given in PubChem BioAssay AID1159580 (chemical genetic matrix, 2015).
Hit rate of the full screen: of about 5,500 compounds, about 2,000 (36%) were called active. Not shown: some 18% with an inconclusive outcome. No stated cut-off is given here; in the data, active means normalized growth mostly below about 0.91 (no sharp cut-off); inconclusive means no clear call, values can overlap the other calls; inactive means mostly above about 0.92. This is one part of the list.

Test: chemical genetic growth profiling, strain panel (AID 1159580);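 further: tested at 20 µM; growth read once vehicle control cultures reached saturation at 30 °C; 1 = growth at the plate median or of vehicle wells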
Conditions: S. cerevisiae deletion strains, growth OD

Measured: normalized growth

CCn1cc(C(=O)O)c(=O)c2ccc(Cc3ccccc3)nc21
inactive: locus YAL013W, strain DEP1, stronger effect = lower value 1.03 | locus YAL040C, strain CLN3, stronger effect = lower value 1 | locus YCL061C, strain MRC1 (second series), stronger effect = lower value 1.01 | locus YDR363W, strain ESC2, stronger effect = lower value 1.01 | locus YER002W, strain NOP16, stronger effect = lower value 0.964 | locus YGR078C, strain PAC10, stronger effect = lower value 0.971 | locus YJR075W, strain HOC1, stronger effect = lower value 1.02 | locus YMR263W, strain SAP30, stronger effect = lower value 1 | locus YMR307W, strain GAS1, stronger effect = lower value 1 | locus YNL128W, strain TEP1, stronger effect = lower value 0.988 | locus YNL153C, strain GIM3, stronger effect = lower value 0.923 | locus YNL175C, strain NOP13, stronger effect = lower value 0.972 | locus YNL197C, strain WHI3, stronger effect = lower value 0.942 | locus YNL224C, strain SQS1, stronger effect = lower value 0.965 | locus YNL322C, strain KRE1, stronger effect = lower value 0.991 | locus YOR083W, strain WHI5 (second series), stronger effect = lower value 1.09 | locus YPL241C, strain CIN2, stronger effect = lower value 1.01
